# Data from the supplement of paper PMC11732987, “Enantioselective OTUD7B fragment discovery through chemoproteomics screening and high-throughput optimisation” (Communications Chemistry, 2025).
# A number with no mark means an inactive call.
# Legend:
# Assay in all cases: log2 ratio of Biotin-Ahx-Ub-VS probe labelling (fragment/DMSO); higher = less target engagement (more negative = stronger competition), active = hit call of the paper (q ≤ 0.05, log2 ratio ≤ -1)
# Details in all cases: compound concentration: 200 uM; treatment time: 3 h
# USP16 = USP16 (UniProt Q9Y5T5)
# Summary of the method: (§1)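 Global-median-normalised Spectronaut label-free quantities were compared by unpaired t-test, and values are average log2 ratios of fragment over vehicle. Only proteins with ≥2 unique peptides were used. HEK293T lysate (495 µg per sample) was treated in triplicate with fragment at 200 µM or vehicle for 3 h and then with Biotin-Ahx-Ub-VS at 0.5 µM final for 1 h. Labelled DUBs were then NeutrAvidin-enriched, digested with LysC and trypsin, and run by diaPASEF LC-MS/MS.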
# USP19 = molecular target: T1, USP19 (UniProt O94966)
# T1 sequence (whole entry): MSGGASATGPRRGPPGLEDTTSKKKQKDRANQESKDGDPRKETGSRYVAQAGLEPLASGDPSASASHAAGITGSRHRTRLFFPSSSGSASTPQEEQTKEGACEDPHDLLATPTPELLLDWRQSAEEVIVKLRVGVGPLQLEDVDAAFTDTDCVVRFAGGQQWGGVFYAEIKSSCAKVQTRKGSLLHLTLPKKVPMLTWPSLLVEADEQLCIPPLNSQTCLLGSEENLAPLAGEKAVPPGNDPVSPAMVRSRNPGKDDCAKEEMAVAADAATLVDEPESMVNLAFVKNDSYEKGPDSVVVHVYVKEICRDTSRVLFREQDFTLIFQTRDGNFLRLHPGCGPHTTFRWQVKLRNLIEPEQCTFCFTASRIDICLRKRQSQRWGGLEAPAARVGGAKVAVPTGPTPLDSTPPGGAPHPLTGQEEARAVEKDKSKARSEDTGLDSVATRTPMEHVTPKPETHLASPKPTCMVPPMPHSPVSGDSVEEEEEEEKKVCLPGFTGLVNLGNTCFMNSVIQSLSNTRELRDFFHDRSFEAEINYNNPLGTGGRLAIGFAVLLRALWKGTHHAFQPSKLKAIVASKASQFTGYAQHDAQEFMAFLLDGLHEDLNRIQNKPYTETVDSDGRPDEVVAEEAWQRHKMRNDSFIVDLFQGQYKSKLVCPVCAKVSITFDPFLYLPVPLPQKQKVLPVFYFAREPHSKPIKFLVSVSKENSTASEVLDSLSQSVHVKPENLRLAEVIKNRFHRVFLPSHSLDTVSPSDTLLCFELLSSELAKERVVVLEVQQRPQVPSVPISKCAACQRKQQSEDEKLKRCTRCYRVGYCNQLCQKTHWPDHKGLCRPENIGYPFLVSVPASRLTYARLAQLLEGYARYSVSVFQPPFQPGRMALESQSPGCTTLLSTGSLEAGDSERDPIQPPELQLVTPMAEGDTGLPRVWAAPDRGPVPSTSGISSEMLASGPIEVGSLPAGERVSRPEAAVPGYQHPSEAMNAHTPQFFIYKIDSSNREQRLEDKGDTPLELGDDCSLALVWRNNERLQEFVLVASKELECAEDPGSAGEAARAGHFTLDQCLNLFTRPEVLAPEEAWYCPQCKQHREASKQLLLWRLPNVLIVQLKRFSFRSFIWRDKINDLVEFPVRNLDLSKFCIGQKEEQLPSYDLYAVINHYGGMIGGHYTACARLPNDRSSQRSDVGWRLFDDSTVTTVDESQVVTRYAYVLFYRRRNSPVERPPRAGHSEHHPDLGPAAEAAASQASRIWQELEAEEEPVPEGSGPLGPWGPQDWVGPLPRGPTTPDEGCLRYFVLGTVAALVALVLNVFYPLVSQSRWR
# Summary of the method: as §1
# USP24 = USP24 (UniProt Q9UPU5)
# Summary of the method: as §1
# USP25 = molecular target: T2, USP25 (UniProt Q9UHP3)
# T2 sequence (whole entry): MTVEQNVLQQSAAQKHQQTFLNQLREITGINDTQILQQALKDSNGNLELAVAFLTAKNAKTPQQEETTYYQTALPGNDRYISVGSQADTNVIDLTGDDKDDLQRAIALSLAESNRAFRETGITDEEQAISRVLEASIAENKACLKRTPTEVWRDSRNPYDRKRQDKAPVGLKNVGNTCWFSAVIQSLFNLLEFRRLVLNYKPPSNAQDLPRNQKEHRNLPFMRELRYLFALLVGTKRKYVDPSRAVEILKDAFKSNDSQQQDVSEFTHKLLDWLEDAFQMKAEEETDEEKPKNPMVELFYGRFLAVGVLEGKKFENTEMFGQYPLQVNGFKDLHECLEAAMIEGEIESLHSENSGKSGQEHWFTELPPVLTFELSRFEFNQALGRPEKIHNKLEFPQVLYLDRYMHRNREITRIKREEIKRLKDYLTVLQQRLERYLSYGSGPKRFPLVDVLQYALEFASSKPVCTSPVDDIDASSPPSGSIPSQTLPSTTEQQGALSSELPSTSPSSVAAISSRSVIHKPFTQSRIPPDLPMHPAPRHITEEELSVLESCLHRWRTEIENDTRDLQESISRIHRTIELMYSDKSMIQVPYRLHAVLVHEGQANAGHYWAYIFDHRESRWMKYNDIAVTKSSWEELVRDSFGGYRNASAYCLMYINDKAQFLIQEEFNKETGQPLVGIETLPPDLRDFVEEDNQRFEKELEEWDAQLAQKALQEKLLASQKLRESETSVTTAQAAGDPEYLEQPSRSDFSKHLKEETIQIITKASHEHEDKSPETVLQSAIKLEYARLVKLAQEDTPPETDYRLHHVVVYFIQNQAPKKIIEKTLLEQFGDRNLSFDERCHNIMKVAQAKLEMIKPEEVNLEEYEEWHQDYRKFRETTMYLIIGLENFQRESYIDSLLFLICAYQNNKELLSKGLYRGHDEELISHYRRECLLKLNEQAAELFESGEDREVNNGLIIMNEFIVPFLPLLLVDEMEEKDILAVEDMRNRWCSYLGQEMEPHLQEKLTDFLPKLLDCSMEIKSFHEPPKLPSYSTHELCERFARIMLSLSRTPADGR
# Summary of the method: as §1
# USP28 = molecular target: T3, USP28 (UniProt Q96RU2)
# T3 sequence (whole entry): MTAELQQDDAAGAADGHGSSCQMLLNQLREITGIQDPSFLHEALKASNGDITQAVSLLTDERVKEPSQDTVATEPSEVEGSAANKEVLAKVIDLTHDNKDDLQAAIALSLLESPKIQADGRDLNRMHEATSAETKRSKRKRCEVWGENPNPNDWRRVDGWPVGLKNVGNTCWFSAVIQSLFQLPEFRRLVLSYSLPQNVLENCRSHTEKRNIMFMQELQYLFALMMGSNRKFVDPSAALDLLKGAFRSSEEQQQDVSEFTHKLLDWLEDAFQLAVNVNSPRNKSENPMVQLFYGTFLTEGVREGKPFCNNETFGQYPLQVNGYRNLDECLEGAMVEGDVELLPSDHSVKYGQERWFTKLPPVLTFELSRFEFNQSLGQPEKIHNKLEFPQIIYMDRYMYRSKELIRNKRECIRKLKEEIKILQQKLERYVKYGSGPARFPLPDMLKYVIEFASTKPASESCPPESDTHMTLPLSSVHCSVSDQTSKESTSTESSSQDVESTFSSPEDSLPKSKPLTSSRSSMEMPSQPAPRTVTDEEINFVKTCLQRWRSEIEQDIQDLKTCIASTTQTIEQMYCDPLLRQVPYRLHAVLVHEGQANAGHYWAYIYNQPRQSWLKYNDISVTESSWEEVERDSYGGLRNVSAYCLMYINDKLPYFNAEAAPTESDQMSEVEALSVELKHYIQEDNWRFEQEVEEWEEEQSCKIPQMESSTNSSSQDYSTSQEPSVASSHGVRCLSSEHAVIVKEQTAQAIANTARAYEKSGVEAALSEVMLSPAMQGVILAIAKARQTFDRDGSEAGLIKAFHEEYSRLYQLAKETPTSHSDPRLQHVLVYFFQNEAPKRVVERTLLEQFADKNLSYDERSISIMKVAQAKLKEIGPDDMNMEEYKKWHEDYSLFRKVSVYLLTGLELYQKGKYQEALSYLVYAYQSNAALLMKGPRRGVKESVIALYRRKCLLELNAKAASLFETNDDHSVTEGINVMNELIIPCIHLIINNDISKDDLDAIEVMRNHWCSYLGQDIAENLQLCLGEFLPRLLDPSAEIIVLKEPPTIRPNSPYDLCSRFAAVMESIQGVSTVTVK
# Summary of the method: as §1
# USP16, sequence (Q9Y5T5 whole entry, looked up, the tested form may be a part): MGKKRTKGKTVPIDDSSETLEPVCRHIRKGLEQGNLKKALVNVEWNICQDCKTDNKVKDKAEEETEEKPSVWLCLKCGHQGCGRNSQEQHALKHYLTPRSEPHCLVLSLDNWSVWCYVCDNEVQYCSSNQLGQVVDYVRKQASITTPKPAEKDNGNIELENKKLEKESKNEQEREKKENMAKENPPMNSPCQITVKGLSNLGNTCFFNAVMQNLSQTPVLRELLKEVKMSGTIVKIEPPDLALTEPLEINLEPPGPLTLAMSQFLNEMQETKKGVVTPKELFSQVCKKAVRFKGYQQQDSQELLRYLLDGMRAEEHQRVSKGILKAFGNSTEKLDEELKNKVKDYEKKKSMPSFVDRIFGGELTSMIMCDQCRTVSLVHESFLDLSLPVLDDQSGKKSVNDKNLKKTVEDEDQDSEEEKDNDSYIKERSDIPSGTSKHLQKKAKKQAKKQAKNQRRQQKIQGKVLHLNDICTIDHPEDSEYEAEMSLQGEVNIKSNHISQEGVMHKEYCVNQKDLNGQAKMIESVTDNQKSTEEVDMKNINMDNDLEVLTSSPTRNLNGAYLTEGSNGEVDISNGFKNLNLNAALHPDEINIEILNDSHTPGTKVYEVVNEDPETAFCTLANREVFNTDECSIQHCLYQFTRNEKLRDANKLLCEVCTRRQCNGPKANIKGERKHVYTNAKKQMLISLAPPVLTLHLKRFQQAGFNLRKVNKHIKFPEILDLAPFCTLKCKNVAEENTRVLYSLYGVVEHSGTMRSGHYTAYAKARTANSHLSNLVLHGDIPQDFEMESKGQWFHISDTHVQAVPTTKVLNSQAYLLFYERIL
# USP24, sequence (Q9UPU5 whole entry): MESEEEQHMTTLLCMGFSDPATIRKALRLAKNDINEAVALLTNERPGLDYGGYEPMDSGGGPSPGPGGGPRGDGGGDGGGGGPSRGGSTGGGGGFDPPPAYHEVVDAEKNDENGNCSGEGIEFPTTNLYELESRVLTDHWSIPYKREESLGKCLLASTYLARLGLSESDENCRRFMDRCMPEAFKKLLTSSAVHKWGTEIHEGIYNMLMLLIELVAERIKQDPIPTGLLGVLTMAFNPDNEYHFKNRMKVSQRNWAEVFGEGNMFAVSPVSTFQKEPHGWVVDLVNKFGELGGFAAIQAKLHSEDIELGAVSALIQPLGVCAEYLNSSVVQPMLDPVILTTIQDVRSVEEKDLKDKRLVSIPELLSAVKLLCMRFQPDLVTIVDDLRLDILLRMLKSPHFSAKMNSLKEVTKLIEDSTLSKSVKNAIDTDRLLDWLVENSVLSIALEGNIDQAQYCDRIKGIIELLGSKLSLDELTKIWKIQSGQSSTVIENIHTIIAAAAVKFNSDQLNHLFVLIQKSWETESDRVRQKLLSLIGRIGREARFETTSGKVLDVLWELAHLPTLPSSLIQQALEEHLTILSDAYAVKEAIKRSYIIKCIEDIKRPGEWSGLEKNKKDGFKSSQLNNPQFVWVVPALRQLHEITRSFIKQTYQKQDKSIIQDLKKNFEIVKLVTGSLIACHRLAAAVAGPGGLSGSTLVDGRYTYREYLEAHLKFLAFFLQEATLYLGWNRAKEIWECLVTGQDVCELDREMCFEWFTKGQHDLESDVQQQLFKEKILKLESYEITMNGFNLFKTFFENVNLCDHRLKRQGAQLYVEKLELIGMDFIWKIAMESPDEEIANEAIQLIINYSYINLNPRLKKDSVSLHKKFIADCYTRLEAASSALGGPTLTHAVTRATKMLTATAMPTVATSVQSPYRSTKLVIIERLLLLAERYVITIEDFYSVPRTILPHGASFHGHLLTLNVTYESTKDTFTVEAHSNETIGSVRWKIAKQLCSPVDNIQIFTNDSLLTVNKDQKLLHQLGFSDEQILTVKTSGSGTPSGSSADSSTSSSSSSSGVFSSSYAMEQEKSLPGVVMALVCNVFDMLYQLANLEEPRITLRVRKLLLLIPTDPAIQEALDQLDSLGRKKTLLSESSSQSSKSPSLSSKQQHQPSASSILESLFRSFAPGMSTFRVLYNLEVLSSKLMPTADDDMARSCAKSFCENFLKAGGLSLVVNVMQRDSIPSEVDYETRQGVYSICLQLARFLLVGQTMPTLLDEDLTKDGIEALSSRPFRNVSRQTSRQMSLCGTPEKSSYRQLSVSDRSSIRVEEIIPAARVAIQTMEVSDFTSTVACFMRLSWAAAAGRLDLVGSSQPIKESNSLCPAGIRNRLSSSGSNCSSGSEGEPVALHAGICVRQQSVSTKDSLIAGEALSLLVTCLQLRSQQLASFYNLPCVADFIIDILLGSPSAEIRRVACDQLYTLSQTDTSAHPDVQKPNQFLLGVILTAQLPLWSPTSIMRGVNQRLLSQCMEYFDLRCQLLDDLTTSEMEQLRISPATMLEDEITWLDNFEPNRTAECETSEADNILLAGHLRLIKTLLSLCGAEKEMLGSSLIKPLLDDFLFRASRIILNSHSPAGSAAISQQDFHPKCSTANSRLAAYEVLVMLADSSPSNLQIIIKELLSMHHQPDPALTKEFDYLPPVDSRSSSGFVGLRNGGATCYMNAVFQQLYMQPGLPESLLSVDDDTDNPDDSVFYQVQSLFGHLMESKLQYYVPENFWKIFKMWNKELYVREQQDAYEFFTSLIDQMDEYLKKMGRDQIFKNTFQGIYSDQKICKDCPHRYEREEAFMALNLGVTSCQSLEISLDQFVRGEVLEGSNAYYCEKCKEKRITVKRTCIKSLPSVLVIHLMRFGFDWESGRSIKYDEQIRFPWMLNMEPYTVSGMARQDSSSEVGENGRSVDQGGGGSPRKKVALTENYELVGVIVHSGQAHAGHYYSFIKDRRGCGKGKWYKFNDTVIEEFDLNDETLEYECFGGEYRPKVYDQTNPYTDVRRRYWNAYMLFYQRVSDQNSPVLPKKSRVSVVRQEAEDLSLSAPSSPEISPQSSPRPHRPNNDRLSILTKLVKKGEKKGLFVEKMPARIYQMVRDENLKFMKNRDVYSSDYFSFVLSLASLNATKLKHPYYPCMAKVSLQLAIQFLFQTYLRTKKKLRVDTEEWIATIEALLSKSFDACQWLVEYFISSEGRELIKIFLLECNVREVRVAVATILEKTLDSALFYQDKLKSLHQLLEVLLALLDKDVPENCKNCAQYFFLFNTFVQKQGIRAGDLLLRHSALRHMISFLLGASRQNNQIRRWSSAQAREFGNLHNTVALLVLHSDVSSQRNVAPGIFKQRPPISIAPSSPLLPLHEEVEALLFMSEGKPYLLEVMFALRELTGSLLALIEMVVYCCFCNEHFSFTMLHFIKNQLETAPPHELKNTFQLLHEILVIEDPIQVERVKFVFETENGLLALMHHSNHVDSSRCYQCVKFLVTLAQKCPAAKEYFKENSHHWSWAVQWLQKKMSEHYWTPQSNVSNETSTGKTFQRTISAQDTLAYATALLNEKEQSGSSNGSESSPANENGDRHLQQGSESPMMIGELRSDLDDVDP
structure (smiles),measurement,setting,value
CC1CN(c2ccc(NC(=O)CCl)cc2)CC(C)O1 (stereo not given),log2 ratio of Biotin-Ahx-Ub-VS probe labelling,USP16,-0.987
same,log2 ratio of Biotin-Ahx-Ub-VS probe labelling,USP19,-0.126
same,log2 ratio of Biotin-Ahx-Ub-VS probe labelling,USP24,-0.205
same,log2 ratio of Biotin-Ahx-Ub-VS probe labelling,USP25,-1.58 (active)
same,log2 ratio of Biotin-Ahx-Ub-VS probe labelling,USP28,-1.57 (active)
